An excerpt weighted towards active compounds, which were near 3.2% of everything screened.
Mtb FBA inh = Mtb fructose-bisphosphate aldolase inhibition. purified M. tuberculosis FBA, fluorescence read-out. P9WQA3. inhibition, % at 1 µM. AID 588726. hit rate 2.3% among 360,000; in the data active means inhibition above about 27%;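 further: 0% = vehicle and 100% = reference inhibitor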
Mtb UGM inh = blocks M. tuberculosis UGM enzyme | P9WIQ1 | purified UGM, fluorescence polarization probe displacement | inhibition, % at 10 µM | hit rate 0.06% among 320,000 | AID 504406; in the data active means inhibition above about 10%, passing the limit was not always enough
PriA SSB inh = blocks PriA binding to SSB C-terminal tail. AlphaScreen SSBct-PriA binding, biotinylated peptide. inhibition, % at 33 µM. hit rate 0.6% among 430,000. AID 1272365; in the data active means inhibition mostly above about 37%, no sharp cut-off; inactive means mostly below about 20%;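 further: plate controls were negative control peptide for no effect and reference peptide for full effect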
GDH-TPI counter = counter-screen for M. tuberculosis FBA inhibitors: GDH-TPI coupled enzymes; GDH-TPI coupled enzyme counterscreen, NADH absorbance; inhibition, % at 4.8 µM; hit rate 1.2% among 360,000; in the data active means inhibition above about 30%;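 further: 0% = DMSO wells and 100% = wells lacking the enzyme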
Mtb betalactam = beta-lactam sensitization of Mtb H37Rv. inhibition, % at 25 µM. hit rate 0.27% among 330,000. AID 434955. M. tuberculosis H37Rv growth with meropenem, percent inhibition; call rule not given here;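 further: growth measured after seven days incubation then overnight dye step; 0% = bacteria only wells and 100% = bacteria with antibiotic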
Rv3671c inh = inhibitors of M. tuberculosis serine protease Rv3671c; P9WHR9; inhibition, % at 5.96 µM; hit rate 0.048% among 320,000; AID 2606; in the data active means inhibition above about 38%;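 further: extracellular domain of Rv3671c used as enzyme; 0% = enzyme with DMSO and 100% = no enzyme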
Target sequence (P9WHR9 whole entry, looked up, the tested form may be a part): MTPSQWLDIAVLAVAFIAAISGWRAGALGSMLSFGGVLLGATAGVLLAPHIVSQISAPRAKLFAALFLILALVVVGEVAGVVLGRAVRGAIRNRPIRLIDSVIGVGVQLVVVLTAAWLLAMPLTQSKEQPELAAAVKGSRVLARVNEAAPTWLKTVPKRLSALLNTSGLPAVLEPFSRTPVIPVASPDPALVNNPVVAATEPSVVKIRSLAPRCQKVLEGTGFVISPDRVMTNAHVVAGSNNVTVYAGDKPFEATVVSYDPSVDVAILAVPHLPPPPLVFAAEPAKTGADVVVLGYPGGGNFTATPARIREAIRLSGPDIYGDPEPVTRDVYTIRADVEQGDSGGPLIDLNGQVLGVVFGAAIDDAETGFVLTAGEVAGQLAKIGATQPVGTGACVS
* marks the source's active call; other numbers are inactive results; i = inactive; / = no result shown; + = active, no number.

SMILES	Mtb FBA inh	Mtb UGM inh	PriA SSB inh	GDH-TPI counter	Mtb betalactam	Rv3671c inh
O=C(C1=NN[C@@H]2C(=O)N(c3cccc(F)c3)C(=O)[C@H]12)c1cnccn1	2.3	-1.6	-1.7	10.2	-2.1	7.0
Cc1c(C(=O)/C=C/N(C)C)nnn1-c1ccc(Cl)cc1C#N	-4.4	0.0	-8.5	46.0*	-1.6	-12.5
COc1ccc2cc(C=NS(=O)(=O)c3ccc(C)cc3)n(C)c2c1	0.8	1.6	4.6	35.5*	14.1	-6.6
CC(C)c1cccc2sc(NC(=O)c3ccc(-c4ccccc4)cc3)nc12	/	/	-7.0	/	/	/
CC(C)Cc1nc2oc3c(NCc4cccnc4)ncnc3c2c2c1CCC2	13.7	1.7	-17.0	4.2	-6.5	3.1
O=C(NC[C@H](Cc1cccc(F)c1)N1CCCC1=O)c1ccsc1	/	/	1.0	/	/	/
CCOC(=O)c1[nH]c2cc3c(cc2c1NC(=O)CN1CCN(CCO)CC1)OCO3	129.8*	-0.4	-7.2	46.2*	3.2	9.7
COc1ccccc1C(=O)Oc1ccc2ccc(=O)oc2c1	116.5*	-0.3	-11.6	15.5	4.4	10.2
Cc1cccc(N2C(=O)NC(=O)/C(=C/c3cc4c(cc3[N+](=O)[O-])OCO4)C2=O)c1	12.7	11.2*	4.3	4.9	12.9	6.0
O=C(Nc1ccc2oc(-c3cccnc3)nc2c1)c1ccc([N+](=O)[O-])o1	0.6	/	-2.6	-1.2	/	/
COc1cccc(NC(=O)CN2C(=O)NC(c3ccccc3)(c3ccccc3)C2=O)c1	0.1	-2.0	1.2	-1.5	-5.3	-8.1
O=c1[nH]cccc1-c1nc2ccccc2[nH]1	+	-1.3	-8.0	42.4*	7.7	0.5
O=C(NCc1nnc(SCc2ccc(Br)cc2)n1-c1ccc(Br)cc1)c1ccccc1F	/	/	-12.0	/	/	/
CON(C)C(=O)C1CCNCC1	/	/	-7.0	/	/	/
CCN(CC)CCOc1ccc(C=NNc2nc3c([nH]2)c(=O)n(C)c(=O)n3C)cc1	0.3	/	5.0	43.9*	/	/
O=C(NN=Cc1cccs1)c1ccco1	/	/	-6.3	/	/	/
COc1ccc2cc(C(=O)NCCCN3CCCC3=O)[nH]c2c1	11.8	0.9	39.8*	11.6	-0.8	-1.5
O=C1OC(c2ccc(F)cc2)=N/C1=C\C=C/c1ccccc1	-4.1	-1.6	-4.3	-0.7	36.4	-9.2
CCOC(=O)N1CCN(C(=O)Cn2nc(C)n3nc(-c4ccc(OC)cc4)cc3c2=O)CC1	10.6	0.8	-8.6	-0.5	2.0	1.2
CN1CCc2c(sc3c2C(=O)NC(c2ccccc2)N3)C1 (stereo not given)	25.0	3.6	4.8	8.5	-0.8	-8.7
CCNC(=O)/C(C#N)=C/c1c(N2CCN(c3cccc(Cl)c3)CC2)nc2c(C)cccn2c1=O	8.6	0.6	-6.4	15.2	6.3	/
Cc1cc(C)c(S(=O)(=O)N2CCN(Cc3ccccc3)CC2)c(C)c1	/	/	-15.0	/	/	/
CCNC(=O)/C(C#N)=C/c1c(N2CCN(Cc3ccc4c(c3)OCO4)CC2)nc2c(C)cccn2c1=O	4.8	-1.9	-3.8	6.2	-5.9	-7.1
CCCc1cc(=O)n2[nH]c(-c3ccco3)nc2n1	12.2	0.3	-9.7	2.5	6.0	-14.1
CCCOc1ccc(/C=N/Nc2ccccn2)cc1OC	-8.5	3.1	/	35.4*	2.5	5.9
SMILES	Mtb FBA inh	Mtb UGM inh	PriA SSB inh	GDH-TPI counter	Mtb betalactam	Rv3671c inh
COc1ccc(/C=C/C(=O)NCC(c2ccc(F)cc2)N2CCOCC2)cc1OC (stereo not given)	9.9	0.2	-14.6	34.8*	5.8	-1.2
O=C(C=Cc1ccccc1)c1cccs1	-4.9	/	-9.1	34.4*	/	/
CCOC(=O)c1ccc(Nc2ncnc3ccccc23)cc1	1.7	1.6	-3.7	57.3*	8.7	-10.3
Cc1c(Cc2ccccc2)c(=O)n2c([nH]c3ccccc32)c1C#N	133.4*	-3.0	-1.6	2.9	98.9	6.2
O=C(CNC(=O)c1cccc(OC(F)F)c1)OCc1cc(=O)n2cc(Br)ccc2n1	1.4	/	-22.8	30.9*	2.4	-8.2
COc1ccc(/C=C2\Sc3ccc(C(=O)NCc4cccnc4)cc3N(C)C2=O)cc1OC	0.5	2.8	9.2	34.6*	97.1	-6.2
Cn1c2c(c(=O)[nH]c1=O)[C@H](c1ccco1)NC(=O)N2	/	/	-4.0	/	/	/
O=C(NCc1ccco1)c1c[nH]c(=O)n(Cc2ccc3c(c2)OCO3)c1=O	/	/	5.0	/	/	/
Cc1cc(C(=O)N/N=C/C=C/c2ccccc2)n[nH]1	-0.9	1.4	i	61.4*	-0.5	2.9
COc1ccc(C(=O)NNC2=CC(=O)CC(C)(C)C2)cc1	-0.1	0.4	-5.0	13.6	0.7	-1.1
Cc1cc(C)c2c(n1)nn1c(NCCN3CCOCC3)cc(C)nc21	+	-5.3	-5.1	10.1	6.7	-0.5
O=C(Cc1ccc(F)cc1)N1CCC(Oc2ncccc2Br)CC1	/	/	-6.0	/	/	/
CC(=O)Nc1oc(-c2cccc3ccccc23)nc1C#N	163.5*	-0.9	-12.7	5.2	-2.8	-7.6
CCOC(=O)[C@H](CC)Sc1ccc(NC(=O)c2ccccc2)nn1	/	/	-5.0	/	/	/
COc1cc(CSCc2csc(NC(=O)COc3ccc(Cl)cc3Cl)n2)cc(OC)c1	/	/	-20.0	/	/	/
CC(=O)N1CCN(C(=O)c2cc(-c3cccc4ccccc34)nc3ccccc23)CC1	5.5	0.8	8.4	5.6	6.2	6.2
O=c1[nH]c(=O)n(Cc2ccccc2)c(O)c1C=NNc1c(F)c(F)c(F)c(F)c1F	/	/	-3.4	/	/	/
CCc1cc2c(=O)c(-c3nc4ccccc4[nH]3)coc2c(CN2CCCCC2)c1O	1.9	-1.7	0.5	2.6	5.9	0.8
Cc1cccc(NC(=S)NCc2ccc3c(c2)cc(C)n3C)c1C	4.5	-3.3	72.1*	9.1	4.0	4.4
C=CCNC(=O)/C(C#N)=C/c1c(N2CCN(c3ccccc3)CC2)nc2c(C)cccn2c1=O	25.1	0.7	18.4	6.4	1.0	-10.1
CC(Oc1ccc2c(c1)oc(=O)c1ccccc12)C(=O)NCC1CCC(C(=O)O)CC1 (stereo not given)	129.3*	-1.6	-1.7	14.7	-0.5	-2.8
Fc1cccc(/C=N/Nc2ccccn2)c1	-2.6	0.1	/	48.8*	-4.0	14.4
Nc1c(C(=O)Nc2ccccc2F)sc2nc(-c3cccnc3)ccc12	-0.1	1.0	-6.2	12.3	-1.3	-6.1
Cc1c(CCC(=O)NCCCN2CCCC2=O)c(=O)oc2cc(O)ccc12	+	3.5	-3.9	18.6	-1.6	0.3
COc1ccccc1-c1cn(-c2ccccc2)c(=S)[nH]1	7.1	0.0	10.2	-0.9	-7.4	-2.8
SMILES	Mtb FBA inh	Mtb UGM inh	PriA SSB inh	GDH-TPI counter	Mtb betalactam	Rv3671c inh
Cc1ccncc1NC(=O)C1CCc2nc[nH]c2C1 (stereo not given)	/	/	-26.0	/	/	/
CN(C)CCCNC(=O)c1cc2c3ccccc3n(C)c2s1	6.5	0.0	0.0	17.9	0.0	-0.4
O=C(/C=C/c1ccc(F)cc1)NC(=S)NNC(=O)c1cnccn1	0.9	2.7	39.6*	2.4	-8.4	9.6
COc1ccc2[nH]c(C(=O)O)c(NS(=O)(=O)c3ccc(OC)c(OC)c3)c2c1	10.6	0.8	10.9	4.3	-4.7	0.2
Cc1ccc(S(=O)(=O)Oc2ccccc2/C=N/Nc2ccc(C(=O)O)cc2)cc1	12.1	0.6	i	50.6*	15.6	5.3
Cc1cccc(NC(=S)NCCc2cc3ccc(C)cc3[nH]c2=O)c1	/	/	2.0	/	/	/
CCOC(=O)c1c(NC(=O)c2ccc(N3C(=O)[C@@H]4[C@H](C3=O)[C@H]3C=C[C@@H]4C3)cc2)sc2c1CC(C)CC2 (stereo not given in full)	137.5*	0.1	-9.0	1.2	6.8	11.6
COC(=O)c1c(C#N)c(N)nc2c1CCCC2	125.0*	-0.7	-25.3	5.7	-11.3	2.5
Cc1ccc(SC/C(O)=C(\C#N)c2nc3ccccc3s2)cc1	-1.3	-4.1	/	32.4*	15.4	9.0
COc1ccc(/C=N/N=C2/NC(=O)C(c3ccccc3)S2)c(OC)c1 (stereo not given)	-4.2	-0.2	/	31.5*	8.7	-0.1

Compound activity deposited in PubChem BioAssay by several laboratories.
